# In the library only some 1.8% were active in any assay of this set; here they are far more common.
# PfHsp40 rescue = compounds rescuing yeast from Plasmodium falciparum HSP40 toxicity. S. cerevisiae expressing PfHsp40, growth rescue, ATP luminescence. AID 504582. growth rescue, % at 12.5 µM. 0.68% of 340,000 active; in the data active = growth rescue above about 28%, passing the limit was not always enough;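 also: yeast W303a lacking pdr1 and pdr3 grown in galactose medium; growth measured after three days at 30 °C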
# PriA SSB inh = blocks PriA binding to SSB C-terminal tail; AlphaScreen SSBct-PriA binding, biotinylated peptide; AID 1272365; inhibition, % at 33 µM; 0.6% of 430,000 active; in the data active = inhibition mostly above about 37%, no sharp cut-off; inactive = mostly below about 20%;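 also: plate controls were negative control peptide for no effect and reference peptide for full effect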
# ugtP null kill = kills S. aureus RN4220 lacking UgtP. 0.54% of 330,000 active. S. aureus RN4220 ugtP deletion, OD600 growth, 16 h. growth inhibition, % (concentration not given with the values); in the data active = growth inhibition above about 68%;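 also: plate controls were untreated wells for no effect and antibiotic for full effect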
# Mtb hypoxia rep = Mtb hypoxia fluorescent reporter inhibition | M. tuberculosis hypoxia-regulated fluorescent reporter, fluorescence | 0.1% of 300,000 active | fluorescence inhibition, % (test concentration not listed); in the data active = fluorescence inhibition mostly above about 23%, no sharp cut-off; inactive = mostly below about 17%
# RN4220 kill = S. aureus RN4220 growth inhibition. inhibition, % (test concentration not listed). OD600, 16 h. 0.33% of 330,000 active; in the data active = inhibition above about 85%;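 also: plate controls were untreated cells for no effect and reference antibiotic for full effect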
# VHR inh abs = DUSP3 (human) phosphatase inhibition | P51452 | recombinant VHR phosphatase, pNPP absorbance | inhibition, % at 13.3 µM | 0.52% of 290,000 active | AID 1654; in the data active = inhibition above about 50%
# Target sequence (P51452 whole entry, looked up): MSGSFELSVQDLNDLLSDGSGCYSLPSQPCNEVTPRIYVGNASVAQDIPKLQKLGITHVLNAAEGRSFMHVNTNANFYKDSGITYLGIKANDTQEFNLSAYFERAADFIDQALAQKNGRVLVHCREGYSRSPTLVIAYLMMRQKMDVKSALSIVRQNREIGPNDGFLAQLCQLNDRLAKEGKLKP
# * marks the source's active call; other numbers are inactive results; x = no result given.
SMILES,PfHsp40 rescue,PriA SSB inh,ugtP null kill,Mtb hypoxia rep,RN4220 kill,VHR inh abs
CN(C)CCOc1ccc(-c2c(-c3ccccc3)sc3ccccc23)cc1,32.7*,37.6,100.1*,51.2*,100.4*,x
COc1ccccc1N=Nc1ccc(N)c(C)c1,-0.9,72.7*,8.5,16.6,9.8,x
c1ccc(-c2cn(C[C@H]3CC[C@@H]([C@@H]4CC[C@H](Cn5cc(-c6ccccc6)nn5)O4)O3)nn2)cc1,0.6,-4.4,x,x,x,36.9
CC(C)/C=C(/C(=O)c1ccc(Cl)cc1Cl)n1cncn1,398.6*,-9.3,-4.8,10.8,-1.2,-3.3
COCC(=O)Nc1ccc2c(c1)CCN2C(=O)C1CC1,x,-6.0,x,x,x,x
O=C(c1ccc(O)c(Br)c1)c1cc(Br)ccc1O,7.9,1.7,84.4*,2.2,76.8,x
Cc1nc(SCC(=O)Nc2ccc(Cl)cc2[N+](=O)[O-])nc(C)c1C,-0.8,38.8*,0.0,4.3,4.6,1.3
O=C(NC1(C(=O)NC2CCCCC2)CCCCC1)c1ccc2c(c1)OCO2,-0.8,-2.0,3.5,x,-0.8,51.6*
S=c1[nH]nc(-c2ccccn2)n1/N=C/c1cccs1,0.7,x,x,x,x,5.1
CCC(=O)N1CCN(c2ccc(Cl)cc2NC(=O)c2cccc([N+](=O)[O-])c2)CC1,1.1,-2.7,0.1,6.0,0.2,29.6
COc1ccc(CCNc2cc(C)[nH]c(=O)c2)cc1OC,1.6,-0.7,7.9,0.8,0.0,59.6*
Oc1ccc(/C=N/Nc2ccc(C(F)(F)F)cn2)c(O)c1,420.8*,x,x,x,x,5.2
Cc1ccc(-c2nc(N)c3c(-c4ccc(C)cc4)nn(C(C)(C)C)c3n2)cc1,-0.6,-2.7,6.2,12.5,-1.9,20.6
CCN1C(=O)CC(N2CCN(c3ccc(C(=O)c4ccccc4)cc3)CC2)C1=O (stereo unspecified),2.9,-3.3,-3.0,x,-2.6,56.7*
N=C(N)c1ccc(OCCCCCOc2ccc(C(=N)N)cc2)cc1,112.3*,-21.9,x,x,x,-3.0
CCOC(=O)N1CCC(NC(=O)CN2C(=O)CSc3nc(C)cc(C)c32)CC1,-1.6,x,3.4,x,-0.3,12.4
Cc1ccc(C2CC(c3ccc(Br)cc3)=NN2C(=O)CSc2nc3c(cnn3-c3ccccc3)c(=O)[nH]2)cc1 (stereo unspecified),x,12.0,x,x,x,x
O=C1NCC(Cc2ccc(O)cc2)N(CCc2cccc(F)c2)C1=O (stereo unspecified),x,x,1.0,9.6,1.6,x
COc1ccc(-c2nc3ccccc3n2CC(=O)N(c2ccccc2)C(C)C)cc1OC,x,-5.0,x,x,x,x
CC(C)(C)NC(=O)c1cnn(-c2ccccc2)c1NC(=O)c1ccccc1,0.2,-6.3,-11.4,-7.8,-2.9,12.5
Cc1cc2ccccc2n1CCNC(=O)Cc1ccccc1,-0.7,44.1*,0.9,-3.7,-2.5,2.4
O=C(NC1CCS(=O)(=O)C1)c1ccc2c(c1)OCO2 (stereo unspecified),44.2*,1.7,-3.9,5.2,5.3,x
CCCn1c(SCC(=O)Nc2cc(Cl)ccc2OC)nc2c(-c3ccccc3)cn(C)c2c1=O,x,-1.0,x,x,x,x
C[C@@H]1CC[C@@]23COC(=O)C2=CCC[C@@H]3[C@@]1(C)CC/C(=C/CO)CO,-0.2,-3.5,-3.3,x,6.7,x
N#Cc1nc(COc2ccc(Br)cc2)oc1N1CCCCCC1,-0.2,24.3,18.9,x,32.6,17.0
SMILES,PfHsp40 rescue,PriA SSB inh,ugtP null kill,Mtb hypoxia rep,RN4220 kill,VHR inh abs
Nc1cccnc1S(=O)(=O)c1ccccc1,-0.9,-8.0,12.4,6.2,-1.3,5.8
Cc1cccc(S(=O)(=O)N2CN(Cc3ccco3)c3nc4ccccc4nc32)c1,0.4,95.8*,-8.6,3.4,2.7,-12.1
O=C(O)c1ccc(S(=O)(=O)N(Cc2ccccc2)Cc2ccccc2)cc1,-3.2,-3.3,-15.9,2.3,9.3,-15.2
Cc1[nH]n2c(=O)cc(C(C)(C)C)nc2c1-c1ccccc1,0.3,-7.3,95.8*,5.7,65.3,22.1
C=CCN1C(=O)C(C)(C)COc2cc(NS(=O)(=O)c3ccccc3Cl)ccc21,x,-2.0,x,x,x,x
COC1=CC(=O)C(O)=C(CCCCCCC/C=C/CCCCCCCC2=C(O)C(=O)C=C(OC)C2=O)C1=O,-1.0,x,x,x,x,x
S=C(N=Nc1ccccc1)NNc1ccccc1,13.0,71.9*,-1.6,8.2,-0.2,0.9
O=C(NCC1CCCO1)C(c1ccco1)N(Cc1ccc(F)cc1)C(=O)CN1C(=O)c2ccccc2S1(=O)=O (stereo unspecified),0.0,-6.7,3.1,-8.6,-5.2,58.5*
N=C(N)c1ccc(N)cc1,67.3*,-12.3,-7.0,3.7,5.1,x
COc1c(N2CCN[C@H](C)C2)c(F)cc2c(=O)c(C(=O)O)cn(C3CC3)c12,x,-13.1,x,x,x,29.1

# Source: PubChem BioAssay (several laboratories)
